Experimental data reported in PubChem BioAssay.
The source made the active and inactive calls.

Key:
[1] = small molecules captured by biotinylated probe aFSTL3 – biochemical, small-molecule microarray, fluorescence 635/667, stem cell growth factor project, primary screen (AID 1064); conditions: higher = more signal;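 further: measures binding of the biotinylated anti-FSTL3 antibody to printed compounds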
[2] = binders from COS7 lysate, DM2A8 probe, primary screen, torsin A project, cell lysate, small-molecule microarray, fluorescence 635/667 (AID 1065); conditions: higher = more signal, COS7 lysate expressing mutant human TOR1A
[3] = small molecules captured by biotinylated probe aFGF2 – biochemical, small-molecule microarray, fluorescence 635/667, stem cell growth factor project, primary screen (AID 1067); conditions: higher = more signal;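 further: measures binding of biotinylated aFGF2 protein to printed compounds on slides; z-score merges feature fluorescence and signal-to-noise across triplicate slides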
[4] = small molecules captured by biotinylated probe aFGF10 – biochemical, small-molecule microarray, fluorescence 635/667, stem cell growth factor project, primary screen (AID 1071); conditions: higher = more signal;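 further: score merges 667 nm spot intensity and signal to noise from triplicate slides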
[5] = biological target: Neurogenic locus notch homolog protein 2 (Homo sapiens) (UniProt Q04721); experiment: small molecules binding Notch2 protein – biochemical, small-molecule microarray, 635 nm fluorescence, stem cell growth factors, primary screen (AID 1073); conditions: higher = more signal
[6] = biological target: Pro-neuregulin-1, membrane-bound isoform (Homo sapiens) (UniProt Q02297); experiment: small molecules binding neuregulin-1 protein – biochemical, small-molecule microarray, fluorescence 635/667, psychiatric disease protein project, primary screen (AID 1075); conditions: NRG1 binding, 635 nm fluorescence, higher = more signal;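 further: score combines 667 nm spot fluorescence with signal to noise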
[7] = test system: Neuregulin-1 EGF-like domain; experiment: small molecules binding NRG1 EGF domain – biochemical, small-molecule microarray, 635 nm fluorescence, primary screen (AID 1081); conditions: higher = more signal;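 further: binding of the protein to compounds printed on small-molecule microarray slides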
[8] = FRG1 expression reporter modulators in myotubes – cell-based, C2C12 myotubes, firefly/Renilla luciferase, luminescence, FRG1 inhibition for FSHD, primary screen (AID 1084); conditions: FRG1 promoter luciferase, higher = more signal, called active from +8 up or from −8 down
[9] = small molecules captured by biotinylated probe aFST – biochemical, small-molecule microarray, fluorescence 635/667, stem cell growth factor project, primary screen (AID 1086); conditions: higher = more signal;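 further: score merges 667 nm fluorescence with signal-to-noise of each printed compound spot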
[10] = binders of probe aHhip on microarray, primary screen, stem cell growth factor project, biochemical, small-molecule microarray, fluorescence 635/667 (AID 1087); conditions: higher = more signal;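 further: score merges spot fluorescence at 667nm with spot signal to noise ratio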

Sequence of Pro-neuregulin-1, membrane-bound isoform (Homo sapiens) (Q02297 whole entry, looked up, the tested form may be a part, canonical isoform): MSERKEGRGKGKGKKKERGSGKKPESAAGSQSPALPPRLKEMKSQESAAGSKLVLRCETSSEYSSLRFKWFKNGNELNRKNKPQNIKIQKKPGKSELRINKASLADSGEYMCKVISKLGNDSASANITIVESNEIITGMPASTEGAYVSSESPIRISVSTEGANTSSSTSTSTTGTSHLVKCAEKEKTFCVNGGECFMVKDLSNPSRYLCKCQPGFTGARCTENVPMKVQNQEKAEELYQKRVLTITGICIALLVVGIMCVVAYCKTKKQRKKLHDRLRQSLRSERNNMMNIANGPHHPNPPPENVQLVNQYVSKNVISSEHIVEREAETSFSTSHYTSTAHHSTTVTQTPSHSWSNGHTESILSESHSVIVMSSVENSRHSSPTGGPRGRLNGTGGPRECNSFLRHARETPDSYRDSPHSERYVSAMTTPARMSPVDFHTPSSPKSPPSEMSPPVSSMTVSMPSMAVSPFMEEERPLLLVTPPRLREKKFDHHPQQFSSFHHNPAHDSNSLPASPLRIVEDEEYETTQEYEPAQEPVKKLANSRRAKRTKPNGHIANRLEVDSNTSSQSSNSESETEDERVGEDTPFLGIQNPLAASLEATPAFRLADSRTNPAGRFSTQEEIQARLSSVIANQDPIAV
Sequence of Neurogenic locus notch homolog protein 2 (Homo sapiens) (Q04721 whole entry, looked up, canonical isoform): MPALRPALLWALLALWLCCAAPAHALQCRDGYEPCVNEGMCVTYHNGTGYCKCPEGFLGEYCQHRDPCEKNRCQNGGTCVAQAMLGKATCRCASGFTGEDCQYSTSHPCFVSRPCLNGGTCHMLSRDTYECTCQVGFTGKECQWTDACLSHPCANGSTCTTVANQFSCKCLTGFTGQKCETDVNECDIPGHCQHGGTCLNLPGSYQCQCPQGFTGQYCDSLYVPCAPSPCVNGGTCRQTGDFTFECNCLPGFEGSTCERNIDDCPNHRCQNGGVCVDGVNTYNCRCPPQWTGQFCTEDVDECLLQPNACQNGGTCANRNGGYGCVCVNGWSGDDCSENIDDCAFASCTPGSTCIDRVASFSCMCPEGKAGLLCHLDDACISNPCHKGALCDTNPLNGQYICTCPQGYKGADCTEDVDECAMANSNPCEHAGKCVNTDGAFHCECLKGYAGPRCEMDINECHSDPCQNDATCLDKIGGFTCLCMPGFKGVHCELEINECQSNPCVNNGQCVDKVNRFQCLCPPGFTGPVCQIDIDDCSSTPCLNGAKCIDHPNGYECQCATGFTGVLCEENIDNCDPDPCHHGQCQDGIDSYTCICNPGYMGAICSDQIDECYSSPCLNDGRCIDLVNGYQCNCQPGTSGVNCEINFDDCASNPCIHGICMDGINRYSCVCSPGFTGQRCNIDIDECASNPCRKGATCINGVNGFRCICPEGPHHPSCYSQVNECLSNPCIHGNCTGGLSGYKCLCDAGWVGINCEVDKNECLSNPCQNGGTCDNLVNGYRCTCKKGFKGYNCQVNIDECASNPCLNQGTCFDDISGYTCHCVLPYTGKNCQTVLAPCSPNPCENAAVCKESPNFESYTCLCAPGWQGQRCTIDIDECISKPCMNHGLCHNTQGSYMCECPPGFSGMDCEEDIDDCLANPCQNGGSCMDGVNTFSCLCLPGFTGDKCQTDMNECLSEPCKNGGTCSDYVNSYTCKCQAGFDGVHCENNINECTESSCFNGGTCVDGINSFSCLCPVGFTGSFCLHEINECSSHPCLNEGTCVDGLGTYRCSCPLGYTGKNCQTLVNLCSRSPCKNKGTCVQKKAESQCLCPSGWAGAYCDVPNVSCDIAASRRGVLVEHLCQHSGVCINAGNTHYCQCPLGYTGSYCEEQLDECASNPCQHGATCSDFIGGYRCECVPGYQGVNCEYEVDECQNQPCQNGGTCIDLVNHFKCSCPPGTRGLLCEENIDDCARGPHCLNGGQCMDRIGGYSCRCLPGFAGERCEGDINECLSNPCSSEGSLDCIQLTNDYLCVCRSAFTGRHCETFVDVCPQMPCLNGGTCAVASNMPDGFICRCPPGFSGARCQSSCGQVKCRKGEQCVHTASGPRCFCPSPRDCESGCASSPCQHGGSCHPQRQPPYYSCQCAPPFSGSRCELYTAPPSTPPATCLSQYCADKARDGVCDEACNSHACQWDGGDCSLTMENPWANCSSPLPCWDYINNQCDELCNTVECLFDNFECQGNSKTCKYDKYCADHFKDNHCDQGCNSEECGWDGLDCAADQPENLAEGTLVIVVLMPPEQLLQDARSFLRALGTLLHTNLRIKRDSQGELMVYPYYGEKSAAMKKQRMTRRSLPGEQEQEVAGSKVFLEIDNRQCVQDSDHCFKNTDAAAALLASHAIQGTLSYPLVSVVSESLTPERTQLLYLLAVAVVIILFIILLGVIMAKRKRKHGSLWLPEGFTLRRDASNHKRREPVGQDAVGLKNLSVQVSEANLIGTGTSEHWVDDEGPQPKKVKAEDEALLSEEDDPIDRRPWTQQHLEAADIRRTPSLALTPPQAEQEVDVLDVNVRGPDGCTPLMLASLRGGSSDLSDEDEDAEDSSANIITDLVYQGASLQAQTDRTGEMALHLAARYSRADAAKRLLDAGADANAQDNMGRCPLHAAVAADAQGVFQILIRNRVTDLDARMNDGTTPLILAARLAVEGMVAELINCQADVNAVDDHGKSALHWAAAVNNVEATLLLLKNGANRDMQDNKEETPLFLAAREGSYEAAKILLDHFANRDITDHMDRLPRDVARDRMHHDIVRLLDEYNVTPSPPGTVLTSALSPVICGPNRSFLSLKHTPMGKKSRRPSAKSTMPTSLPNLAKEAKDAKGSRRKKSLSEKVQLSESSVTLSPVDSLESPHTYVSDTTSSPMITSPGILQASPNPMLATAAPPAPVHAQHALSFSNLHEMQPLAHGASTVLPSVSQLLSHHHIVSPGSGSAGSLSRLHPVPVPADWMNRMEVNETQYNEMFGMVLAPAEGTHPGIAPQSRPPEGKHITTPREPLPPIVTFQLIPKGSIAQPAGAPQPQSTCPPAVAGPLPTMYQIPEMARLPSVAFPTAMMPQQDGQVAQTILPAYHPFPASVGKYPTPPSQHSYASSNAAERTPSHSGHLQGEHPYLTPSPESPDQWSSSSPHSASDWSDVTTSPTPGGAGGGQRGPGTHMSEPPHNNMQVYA

Row | Compound | composite z-score [1] | composite z-score [2] | composite z-score [3] | composite z-score [4] | composite z-score [5] | composite z-score [6] | composite z-score [7] | z-score [8] | composite z-score [9] | composite z-score [10]
1 | CCN1C(C)=C(C(=O)OC)[C@@H](c2ccccc2)N2C(=O)[C@](O)(C(=O)OC)[C@@H](c3ccccc3)C(C(=O)c3ccccc3)=C12 | -0.14 | 0.36 | -0.0493 | 0.671 | 0.442 | 0.607 | 0.708 | -4.12 (inactive) | 0.0486 | 0.141
2 | CO[C@@H]1COC(=O)[C@@H]2CCCN2C(=O)CC=C[C@@H](C)[C@H](OC)COC(=O)[C@@H]2CCCN2C(=O)CC=C[C@H]1C | -0.614 | 0.164 | -0.113 | 0.0311 | -0.545 | -0.312 | 0.732 | 0.47 (inactive) | -0.0975 | 0.347
3 | C=CC[C@@]12N=C(c3ccc(OCCCO)cc3)O[C@@H]1c1ccccc1CN(Cc1ccccc1)C2=O | 1.36 | 0.845 | -0.0043 | 0.245 | 0.477 | 0.713 | 1.16 | -4 (inactive) | 0.15 | -0.138
4 | O=C1C2C=CC(C(O)C#Cc3ccccc3)N(Nc3ccccc3)C2C(=O)N1c1ccccc1 (stereo not given) | 0.532 | -0.17 | -0.0316 | 0.208 | 1.46 | 1.74 | 1.24 | 0.818 (inactive) | 0.246 | -0.226
5 | C=CC[C@]1(C(=O)NCC(O)CO)N=C(c2ccc(OCCCO)cc2)O[C@H]1c1ccccc1 (stereo not given in full) | 1.28 | -0.012 | -0.118 | -0.843 | -0.502 | 2.14 | 1.25 | -1.1 (inactive) | -0.0064 | -0.124
6 | CC(C)CNC(=O)[C@@]1(C)c2ccccc2C(=O)N(Cc2ccc(OC(F)(F)F)cc2)[C@H]1c1ccc(CO)cc1 | 1.39 | -0.37 | -0.0149 | -0.925 | -1.71 | -0.81 | 0.257 | -3.49 (inactive) | -0.291 | -0.353
7 | COc1cc([C@@H]2N[C@H](C(=O)O)Cc3c2[nH]c2ccccc32)cc(OC)c1OC | -0.534 | 0.55 | -0.0806 | 0.28 | 0.507 | 0.0318 | -0.205 | -0.643 (inactive) | -0.134 | 0.338
8 | CO[C@H]1O[C@H](CO)[C@@H](OC(=O)Nc2ccccc2)[C@H](OC(=O)Nc2ccc3c(c2)OCO3)[C@@H]1OC(=O)Nc1ccc2c(c1)OCO2 | 0.304 | 1.66 | -0.0784 | 0.158 | 0.288 | 1.77 | 1.29 | 2.25 (inactive) | 0.474 | -0.191
9 | O=C(NCc1ccccc1)c1ccc(Br)cc1[N+](=O)[O-] | -0.375 | 0.13 | -0.138 | 0.438 | 0.596 | 0.661 | 0.341 | -0.567 (inactive) | 0.514 | -0.114
10 | N#Cc1ccc(NN2C(C(O)CCc3ccccc3)C=CC3C(=O)N(c4ccccc4)C(=O)C32)cc1 (stereo not given) | 0.681 | 0.936 | 0.078 | -0.0011 | 1.62 | 1.17 | 1 | -1.22 (inactive) | 1.02 | -0.177
11 | CCC#CCN(Cc1ccccc1Br)[C@H](/C=C/c1ccccc1)[C@@H](O)Cc1ccccc1 | 1.78 | -0.387 | -0.176 | -0.61 | -1.52 | -0.0939 | -0.11 | -0.227 (inactive) | -0.465 | -0.271
12 | CCCNC(=O)[C@@]1(Sc2ccc(C)cc2)CC(=O)N(Cc2ccccc2Cl)[C@@H]1c1ccc(CO)cc1 | 0.295 | -0.106 | -0.0711 | 0.122 | 0.653 | -0.0272 | 1.3 | -3.75 (inactive) | 0.427 | -0.0672
13 | CC(C)[C@H]1NC(=O)[C@@]23C(=O)N[C@@H](Cc4ccccc4)C2[C@H](C)[C@@]2(C)O[C@H]2C3/C=C/C/C=C\CNC(=O)[C@H](C)NC1=O (stereo not given in full) | 0.11 | -0.663 | -0.164 | 0.51 | -1.59 | -0.967 | 0.754 | 0.194 (inactive) | -0.367 | -0.399
14 | [N-]=[N+]=NCc1ccccc1C[C@@]1(C(=O)O)N=C(c2ccc(OCCCO)cc2)O[C@@H]1c1ccccc1N=[N+]=[N-] | 0.168 | -0.259 | -0.0242 | 0.377 | 1.55 | 1.66 | 1.22 | -1.6 (inactive) | 0.521 | -0.0994
15 | COc1cc2c(cc1OC)CN(C(=O)[C@@H]1[C@H]3C(=O)O[C@H](c4ccccc4)[C@H](c4ccccc4)N3[C@H](c3ccccc3OCCO)[C@@]13C(=O)Nc1ccccc13)CC2 | -1.08 | 1.04 | -0.148 | 0.575 | 0.803 | 1.39 | 1.18 | -0.268 (inactive) | -0.44 | -0.702
16 | Cc1ccc(S(=O)(=O)N2[C@@H](c3ccccc3)C(C(=O)O)=CC[C@H]2c2ccccc2)cc1 | -0.0332 | -0.0906 | -0.0502 | 0.693 | 1.44 | 1.06 | 1.38 | -2.89 (inactive) | 0.273 | 0.0854
17 | CCCCCCc1nc(C2CC2)c(C)c2c1[Si](C(C)C)(C(C)C)OC2 | 0.411 | 0.159 | -0.167 | -0.588 | -0.923 | -0.322 | -0.629 | -0.139 (inactive) | -0.266 | -0.0672
